Compound activity from PubChem.
A selection: hits, their analogues and other compounds. The true share with any hit is near 2.6%.
AI-2 QS modul: modulators of Vibrio harveyi AI-2 quorum sensing system; activity change, % at 7.5 µM; 0.4% of 300,000 active; Vibrio harveyi JMH597 AI-2 luminescence/OD600 ratio, 9 h; active compounds read low; strain lacks LuxN and CqsS sensors; 0 = neutral-control median; in the data active = activity change below about -75%, passing the limit was not always enough; inconclusive = no clear call, values can overlap the other calls;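 also: luminescence divided by OD600 gain over 9 h not by final OD600 alone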
ABCB6 inh MLPCN: inhibitors of human ABC transporter ABCB6. Q9NP58. K562-ABCB6 porphyrin accumulation, flow cytometry, 1 h; active compounds read low. fluorescence ratio to DMSO, % at 10 µM. 0.19% of 360,000 active. AID 602162;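 active = fluorescence ratio to DMSO below 75%, the collection mean minus 3 SD; inconclusive = too few cells collected in the well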;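 also: signal is porphyrin accumulated inside mitochondria; 100% equals median channel fluorescence of DMSO control wells; lower ratio means ABCB6 inhibition with less porphyrin fluorescence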
eIF4H FP inh: inhibitors of RNA binding by human eIF4H. 0.94% of 290,000 active. inhibition, % at 35 µM. Q15056. eIF4H fluorescence polarization binding assay. AID 2012;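 also: calls also rest on retests at 20 µM and on dose response follow-up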
MLLE-PAM2 inh: blocks PAM2 peptide binding to the PABP1 MLLE domain; inhibition, % at 20 µM; GST-MLLE / FITC-PAM2 fluorescence polarization; AID 588489; 0.36% of 360,000 active; P11940; in the data active = inhibition above about 35%, passing the limit was not always enough;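 also: plate controls were DMSO wells with GST-MLLE for no effect and wells lacking GST-MLLE protein for full effect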
PHOSPHO1 block: PHOSPHO1 (human) inhibition | Q8TCT1 | recombinant PHOSPHO1, absorbance phosphatase assay | AID 1565 | 1.1% of 290,000 active | inhibition, % at 13.3 µM; in the data active = inhibition above about 60%
Target sequence (Q8TCT1 whole entry, looked up): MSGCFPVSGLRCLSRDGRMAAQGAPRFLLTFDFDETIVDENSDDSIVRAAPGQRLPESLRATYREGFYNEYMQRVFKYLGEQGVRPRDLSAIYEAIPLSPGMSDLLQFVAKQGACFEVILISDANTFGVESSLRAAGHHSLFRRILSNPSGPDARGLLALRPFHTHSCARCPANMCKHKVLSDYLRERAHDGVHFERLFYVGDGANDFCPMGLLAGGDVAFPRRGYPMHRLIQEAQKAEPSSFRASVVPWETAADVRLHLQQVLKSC
PABP FP inh: blocks human PABP binding to poly(A) RNA. P11940. fluorescence polarization. calls only at 35 µM. 1% of 290,000 active;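 also: calls also rest on retests at 20 µM and on dose response follow-up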
JMH597 growth: retest Vibrio harveyi JMH597 growth inhibition. 1% of 750 active. growth inhibition, % at 7.5 µM. OD600 absorbance, 9 h; lacks LuxN and CqsS sensors. shares compounds with AI-2 QS modul;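 active = every replicate shows growth inhibition above 50%; inconclusive = at least half, but not all, replicates pass that cutoff; inactive = fewer than half of replicates pass it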
BB721 lum counter: retest counter-screen: lowers luminescence of constitutive-QS Vibrio harveyi BB721; shares compounds with AI-2 QS modul; 9 h; inhibition, % at 7.5 µM; 95% of 750 active;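 active = inhibition above about 80% in every replicate, not just on average, limit read from the data; inconclusive = at least half of replicates past the limit, but not all; inactive = fewer than half of replicates past the limit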
BB721 growth rt: retest: blocks Vibrio harveyi BB721 growth | 3% of 750 active | shares compounds with AI-2 QS modul | OD600 absorbance, 9 h | AID 2728 | growth inhibition, % at 7.5 µM;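 active = every replicate shows growth inhibition above 50%; inconclusive = at least half but not all replicates above 50% inhibition; inactive = under half of replicates above 50% inhibition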
AI-2 QS JMH597: Vibrio harveyi AI-2 signaling luminescence modulation – JMH597 strain, confirmation; shares compounds with AI-2 QS modul; Vibrio harveyi JMH597 AI-2 quorum sensing luminescence, 9 h; luxN and CqsS knockout, AI-2 only; inhibition, % at 7.5 µM; 97% of 750 active; AID 2736;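 active = every replicate shows more than 75% inhibition of signal versus neutral control wells; inconclusive = half to three quarters of replicates exceed 75% inhibition; inactive = fewer than half of replicates exceed 75% inhibition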
Starred values were filed as active, the others as inactive; i = inactive; ? = inconclusive; . = not tested or not shown; + = active, no number. Unless noted, no rule for the calls is given here.

SMILES | AI-2 QS modul | ABCB6 inh MLPCN | eIF4H FP inh | MLLE-PAM2 inh | PHOSPHO1 block | PABP FP inh | JMH597 growth | BB721 lum counter | BB721 growth rt | AI-2 QS JMH597
CC(C)C[C@@H]1Cc2[nH][nH]c(=O)c2[C@H](C)O1 | . | 97 | . | . | . | . | . | . | . | .
Cc1ccc(Cn2cc(-c3ccccc3)nn2)cc1 | -95* | 94 | 3 | -8 | -7 | i | -2 | 98* | -4 | 99*
O=C1c2cccc3c([N+](=O)[O-])ccc(c23)C(=O)N1c1ccccn1 | 5 | 226 | 25 | 2 | 34 | i | . | . | . | .
COCCNC(=O)C1(C)CCCN(CCC(=O)c2ccc(Br)cc2)C1 (centres undefined) | . | 100 | . | 9 | . | . | . | . | . | .
Cc1ncn(-c2ccc(C(=O)Oc3ccccc3)cn2)n1 | -87* | 96 | 9 | -7 | 28 | i | 19 | 93* | 1 | 96*
Cc1ccc(OCC(=O)O/N=C(\N)c2cccnc2)cc1 | -84* | 95 | 1 | -14 | 48 | i | 8 | 92* | 13 | 95*
Cc1ccc2nc(/C(C#N)=C/c3ccc(-c4ccccc4C(=O)O)o3)[nH]c2c1 | 2 | 105 | ? | -126 | 33 | ? | . | . | . | .
COc1ccc(C(=O)NC(=S)NCc2cccnc2)cc1OC | 9 | 99 | -3 | 23 | 44 | i | . | . | . | .
O=C(O)c1ccc(N/N=C/c2cc3c(cc2[N+](=O)[O-])OCO3)cc1 | ? | 101 | . | 26 | 24 | . | 26 | 93* | 15 | 94*
O=C(COC(=O)c1n[nH]c2ccccc12)Nc1ccccc1 | -66 | 98 | -3 | 14 | 28 | i | . | . | . | .
O=C1/C(=C/c2cccs2)SC(=S)N1NS(=O)(=O)c1ccccc1 | -40 | 99 | -9 | -17 | 2 | i | . | . | . | .
CCOc1ccc2nc(S(=O)(=O)NC(=O)C3(C)CCN3C(=O)c3cc(C)n(C)n3)sc2c1 (centres undefined) | . | 94 | . | 5 | . | . | . | . | . | .
O=C(NCc1ccccc1Cl)c1[nH]c(C(F)(F)F)nc1-c1ccccc1 | . | 93 | . | 6 | . | . | . | . | . | .
CC1=C(C(=O)N2CCCCCC2)CC(CC(=O)NCC2CCCCC2)C(=O)N1Cc1ccc(F)cc1 (centres undefined) | . | 92 | . | . | . | . | . | . | . | .
O=C(CN1C(=O)c2ccccc2C1=O)Nc1ccc(-c2nc3ccccc3o2)cc1 | -92* | 103 | 0 | -12 | 13 | i | -33 | 87* | -38 | 93*
CN(C)C(=O)COc1ncnc2sc(-c3ccccc3)cc12 | -84* | 96 | -8 | -25 | 24 | i | 15 | 94* | 13 | 97*
CCOC(=O)c1c(NC(C)=O)sc2c1CCN(Cc1ccccc1)C2 | 14 | 97 | -7 | 7 | 20 | i | . | . | . | .
COC(=O)c1cccc(NC(=O)C(C)N2C(=O)c3ccccc3C2=O)c1 (centres undefined) | -86* | 94 | -1 | 18 | 1 | i | 20 | 95* | 17 | 97*
O=C(O)c1ccc(NCc2ccc(Br)cc2)cc1 | -96* | 102 | 0 | 3 | 37 | i | -8 | 100* | 12 | 100*
COc1ccc(S(=O)(=O)Nc2ccc(-n3cccc3)cc2)cc1 | -96* | 102 | 3 | 2 | -1 | i | -1 | 94* | -50 | 99*
CCOC(=O)C1(C)CCCCCN1C(=O)c1ccccc1F (centres undefined) | . | 101 | . | 4 | . | . | . | . | . | .
O=C1COc2ccc(C(=O)COC(=O)Cc3ccccc3F)cc2N1 | -83* | 96 | 1 | 5 | 24 | i | 3 | 88* | 0 | 91*
O=C(CSc1ncnc2ccccc12)NCc1ccco1 | 13 | 100 | 12 | 44* | 8 | i | . | . | . | .
O=C(CCc1ccccc1)Nc1ccc(S(=O)(=O)Nc2nccs2)cc1 | -85* | 102 | 2 | 8 | -11 | i | 18 | 89* | 8 | 93*
CNc1nnc(SCC(=O)c2cc(C)n(C3CC3)c2C)s1 | . | 94 | . | 27 | . | . | . | . | . | .
SMILES | AI-2 QS modul | ABCB6 inh MLPCN | eIF4H FP inh | MLLE-PAM2 inh | PHOSPHO1 block | PABP FP inh | JMH597 growth | BB721 lum counter | BB721 growth rt | AI-2 QS JMH597
O=C(Nc1cccn2nc(COCCO)nc12)C(c1ccccc1)c1ccccc1 | . | 99 | . | 11 | . | . | . | . | . | .
CN(C)S(=O)(=O)c1ccc(NC(=O)COc2ncnc3sccc23)cc1 | -97* | 97 | -10 | -10 | 32 | i | -2 | 100* | 5 | 100*
O=C1NN=C(c2ccc(Br)cc2)CC1c1ccc(Cl)cc1 (centres undefined) | -84* | 95 | -5 | 2 | 28 | i | 4 | 98* | 12 | 97*
COc1ccc(-c2cc(C(=O)N3CCN(c4ncccn4)CC3)c3ccccc3n2)cc1OC | . | 97 | . | -52 | . | . | . | . | . | .
CCc1nc2ccc(C(=O)NCCCN3CCCC3=O)cn2c1N(C)C(=O)C1CCCCC1 | . | 101 | . | 5 | . | . | . | . | . | .
CN1CCN(C(=O)CN(c2ccccc2)S(=O)(=O)N(C)C)CC1 | 1 | . | 4 | . | 34 | i | . | . | . | .
O=C(O)c1ccc(N/N=C/c2ccc3c(c2)OCO3)cc1 | -85* | 102 | 9 | 15 | -9 | i | 9 | 98* | 39 | 98*
CCCN(CC(=O)Nc1cc(C)on1)CC(=O)Nc1ccccc1C | . | 103 | . | -2 | . | . | . | . | . | .
CCOc1ccc(NCC(=O)N/N=C/C=C/c2ccccc2)cc1 | -7 | 99 | -1 | -22 | -11 | i | . | . | . | .
c1ccc(CNc2nc(-c3cccnc3)cs2)cc1 | -83* | 97 | 1 | 10 | 10 | i | 22 | 94* | 12 | 97*
CC(C)CNC(=O)C1(C)CCCN1C(=O)c1ccc2c(c1)CCO2 (centres undefined) | . | 101 | . | -5 | . | . | . | . | . | .
COc1ccc(Cc2nc(-c3ccccn3)no2)cc1 | -88* | 92 | -5 | -1 | 2 | i | -9 | 95* | -20 | 96*
CCCN(CCC)Cc1cc(=O)oc2cc(C)cc(C)c12 | . | 99 | . | 5 | . | . | . | . | . | .
NC(Cc1ccc(C(F)(F)F)cc1)c1csc(Nc2ccc(C(=O)c3ccccc3)cc2)n1 (centres undefined) | . | 95 | . | 12 | . | . | . | . | . | .
O=C(NCc1cccs1)Nc1ccc(Cl)cc1 | ? | 99 | 4 | -4 | 3 | i | 34 | 94* | 60* | 91*
O=C(CNC(=O)c1ccco1)Nc1ccc(S(=O)(=O)N2CCCC2)cc1 | -94* | 97 | 8 | 0 | -7 | i | 23 | 98* | -156 | 99*
